Compound activity deposited in PubChem by several laboratories.
Only some compounds are listed: those with a hit (about 2.4% of all), similar ones and a draw of the others.
DTT redox prof = compounds producing H2O2 with reducing agent – biochemical, NIH compound library profiling, artefact control for MLSCN library redox annotation, primary screen. 200,000 tested, 0.03% active. activation, % at 10 µM. DTT-dependent redox cycling H2O2, phenol red/HRP absorbance; 100% = 100 µM peroxide control, 0% = buffer;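 active = activation of at least 50% relative to the plate's high and low controls in the primary single-dose screen; inactive = activation below 50%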;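 also: compound incubated with DTT at 0.8 mM final as the reducing agent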
PERK inh = blocks human PERK kinase; AID 1416; 220,000 tested, 0.17% active; CHO PERK-DD fusion, SEAP luminescence translation reporter; inhibition, % at 5.6 µM;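 active = inhibition above the mean inhibition of all tested compounds plus 3 SD, set separately per screening campaign, cut at about 2.9% in these data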;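 also: PERK kinase domain activated by AP20187 dimerizer at 100 nM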
Target sequence (Q9NZJ5 whole entry, looked up, the tested form may be a part): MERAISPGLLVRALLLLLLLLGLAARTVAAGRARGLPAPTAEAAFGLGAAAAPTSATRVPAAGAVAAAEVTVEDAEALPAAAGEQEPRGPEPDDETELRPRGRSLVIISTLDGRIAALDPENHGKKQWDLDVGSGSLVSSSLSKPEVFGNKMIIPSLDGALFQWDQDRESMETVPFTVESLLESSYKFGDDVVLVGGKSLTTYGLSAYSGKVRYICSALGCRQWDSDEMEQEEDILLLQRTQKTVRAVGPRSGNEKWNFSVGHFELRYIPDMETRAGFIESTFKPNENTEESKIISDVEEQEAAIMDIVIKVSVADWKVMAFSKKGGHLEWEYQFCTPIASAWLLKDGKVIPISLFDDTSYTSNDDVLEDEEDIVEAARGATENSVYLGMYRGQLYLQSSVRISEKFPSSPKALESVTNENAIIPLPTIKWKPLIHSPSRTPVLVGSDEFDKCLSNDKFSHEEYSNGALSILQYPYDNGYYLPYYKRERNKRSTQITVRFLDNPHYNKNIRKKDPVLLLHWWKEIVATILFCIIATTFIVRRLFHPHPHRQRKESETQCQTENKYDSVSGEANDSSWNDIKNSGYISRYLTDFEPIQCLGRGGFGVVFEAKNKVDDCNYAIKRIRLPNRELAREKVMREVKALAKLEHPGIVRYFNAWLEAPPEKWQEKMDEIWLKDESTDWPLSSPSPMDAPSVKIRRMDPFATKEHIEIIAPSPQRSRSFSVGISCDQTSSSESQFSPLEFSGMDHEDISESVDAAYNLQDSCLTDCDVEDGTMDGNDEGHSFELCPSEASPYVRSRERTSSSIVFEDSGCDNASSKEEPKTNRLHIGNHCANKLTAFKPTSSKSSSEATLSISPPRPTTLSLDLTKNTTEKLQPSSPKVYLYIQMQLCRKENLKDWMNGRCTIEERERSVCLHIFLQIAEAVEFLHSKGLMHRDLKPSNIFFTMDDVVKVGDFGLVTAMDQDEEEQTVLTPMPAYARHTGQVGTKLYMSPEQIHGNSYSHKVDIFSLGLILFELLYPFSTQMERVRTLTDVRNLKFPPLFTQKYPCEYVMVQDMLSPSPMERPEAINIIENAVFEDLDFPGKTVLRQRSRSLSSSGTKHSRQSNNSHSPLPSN
L929 necroptosis = blocks zVAD induced death of L929 cells. L929 zVAD necroptosis rescue, ATP luminescence, 24 h; with zVAD 60 µM. viability rescue, % at 10 µM. 220,000 tested, 0.38% active;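 active = activation, scaled between plate controls, above about 75%, limit read from the data; inactive = activation under that limit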
PKD1 inh = PKD1 (human) kinase inhibition. inhibition, % (test concentration not listed). PKD1 kinase fluorescence polarization assay. 200,000 tested, 0.056% active; in the data active = inhibition above about 50%
WT yeast gro inh = growth inhibition of WT yeast, mitochondrial fusion screen. inhibition, % at 10 µM. 190,000 tested, 2.1% active. mitochondrial fusion phenotypic screen, WT strain; in the data active = inhibition above about 58%; tested in S. cerevisiae
TNF death inh = inhibitors of TNF-alpha induced necroptosis in Jurkat FADD-/- cells; Jurkat FADD-/- TNF necroptosis rescue, ATP luminescence, 24 h; 0 = TNF only, 100 = no-TNF cells; activation (protection from cell death), % at 10 µM; 220,000 tested, 0.068% active; AID 463075;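 active = activation, meaning protection from cell death, of at least 50% relative to plate controls; inactive = activation below 50%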;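 also: necroptosis triggered by 40 ng/mL TNF-alpha added together with compound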
Hits are given with their value; 0 = inactive; - = no result given.

SMILES	DTT redox prof	PERK inh	L929 necroptosis	PKD1 inh	WT yeast gro inh	TNF death inh
Cc1sc(NC(=O)c2cccs2)c(C(N)=O)c1C	0	0	75	0	0	0
Cc1ccc(N=N/C(=C\O)C(=O)c2ccncc2)cc1	0	0	0	0	0	0
Cc1cccc(-n2cc(CN3CCN(Cc4nccn4C)CC3)c(-c3cccc(F)c3)n2)c1	0	0	0	0	86.1	0
CCOC(=O)c1sc(=NC(=O)CCS(=O)(=O)c2ccccc2)n(C)c1C	0	0	0	91	0	0
O=C1CSC(c2ccccn2)N1c1ccc(C(F)(F)F)cc1 (stereo not drawn)	-	0	0	-	-	0
COc1ccc2c3c([nH]c2c1)C1CC2C(CC(O)C(OC)C2CO)CN1CC3 (stereo not drawn)	-	4.1	0	-	-	0
CCCCOc1ccc(/C=C/C2=CC(C)(C)NC(=S)N2)cc1OCC	0	0	0	0	0	0
Cc1ccc(-c2nnc(SCC(=O)n3c4c(c5ccccc53)CCCC4)o2)cc1	0	3.0	0	0	0	0
Fc1ccc2c(c1)/C(=N/Nc1ccccn1)CCS2	0	0	0	0	68.2	0
Cc1scc(-c2n[nH]c(=S)n2Cc2ccccc2)c1C	0	0	0	0	71	0
CN1CCN(Cc2nc3ccccc3c(=O)n2Cc2nc(-c3ccc4ccccc4c3)cs2)CC1	0	0	0	0	80.7	0
Cc1oc(-c2ccccc2)cc1C(=O)NC1CCN(Cc2ccccc2)CC1	-	0	0	-	-	0
COc1ccc(C2=NN(C(=O)c3cccs3)C(c3ccccc3O)C2)cc1 (stereo not drawn)	0	0	0	0	85.3	0
Cc1nc(-c2nnc(SCC(=O)Nc3cc(Cl)cc(Cl)c3)n2C)cs1	-	0	0	-	-	0
Cc1ccc(OCC(=O)Nc2cc(S(=O)(=O)N3CCOCC3)ccc2Cl)c([N+](=O)[O-])n1	-	0	0	-	-	0
COc1ccccc1NC(=S)N(Cc1ccccn1)Cc1ccccc1Cl	0	0	0	0	67.1	0
CC(=O)c1ccccc1NC(=O)COC(=O)c1ccccc1NC(=O)c1ccccc1	0	0	0	0	0	0
COC(=O)Cc1n[nH]c(=O)c2ccccc12	0	3.5	0	0	0	0
CCc1ccccc1NC1=NCC(=O)N1C1CCCCC1	0	0	0	0	0	0
Cc1cc(N/N=C2\CC(C)CC(C)(C)C2)nc2ccccc12 (stereo not drawn)	0	0	0	0	76	0
COc1ccc(-c2cc(C(=O)Nc3ccc(S(=O)(=O)Nc4onc(C)c4C)cc3)c3ccccc3n2)cc1	-	0	0	-	-	0
O=C(NCc1ccccc1)c1ccc(C(=O)N(C2CCCCC2)C2CCCCC2)cc1	0	0	0	0	61.5	0
Cc1cc(N2CCN(S(=O)(=O)c3ccc(Cl)c(Cl)c3)CC2)c2ccccc2n1	0	0	0	0	69	0
Cn1cc(Cl)c(-c2n[nH]c(=S)n2-c2ccccc2)n1	0	3.3	0	0	0	0
Cc1nsc(Nc2ccc([N+](=O)[O-])cc2)c1C#N	0	0	0	0	0	0
SMILES	DTT redox prof	PERK inh	L929 necroptosis	PKD1 inh	WT yeast gro inh	TNF death inh
CN1CCCCCC1C(=O)N1CCC(N2CCC(C(=O)N3CCOCC3)CC2)CC1 (stereo not drawn)	0	0	0	0	0	0
COc1ccccc1NC(=S)N(Cc1ccc(C)cc1)Cc1cccnc1	0	0	0	0	74.2	0
CCOc1ccc(OCC)c(S(=O)(=O)NCCOC23CC4CC(CC(C4)C2)C3)c1	0	0	0	0	74	0
Cc1cc(Nc2nc3ccccc3nc2Cl)n(-c2ccccc2)n1	0	0	0	0	0	0
NC(=O)c1c(/N=C/c2cccs2)sc2c1CCCC2	-	0	0	-	-	0
Oc1ccc(-c2nc3ccc4ccccc4c3c3c2CCC3)cc1O	0	0	0	0	0	0
CC(C)(C)c1ccc(NC(=O)CNC2CCCc3ccccc32)cc1 (stereo not drawn)	0	0	0	0	81	0
Cc1ccc(CCc2nnc(SCC(=O)Nc3cc(Cl)ccc3Cl)n2-c2ccccc2)o1	0	0	0	0	61	0
O=S(=O)(c1cnc(Cl)c(Br)c1)N1CCN(c2ncccn2)CC1	-	0	0	-	-	0
